PubChem BioAssay AID720519 (National Center for Advancing Translational Sciences (NCATS), 2013)
Results filed as inconclusive are left out. The call rests on the fitted dose curve; in most records, active means well fitted activation curve with a large enough effect; inconclusive means small, poorly fitted or top-dose-only effect; inactive means flat fitted curve, though single readings scatter.

Experiment: qHTS for Inhibitors of Cell Surface uPA Generation: Confirmatory Assay for Cherry-picked Compounds; further: 0% is about no effect
Details: cell surface uPA activity generation, qHTS confirmation; series mostly up to 115 µM; inhibition: at the top concentration
Method in brief: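 RAW 264.7 cells at 4000/well, incubated overnight, then treated with compounds. After 24 h at 37 C, viability was read by ATPlite luminescence. An increase in signal indicates blocked uPA-dependent LF entry.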

inhibition, inactive:
O=S(=O)(NCC(c1cccnc1)N1CCOCC1)c1ccccc1 (centres undefined) -1.68%, COc1cc(C(C)=O)ccc1OCc1cn(CC(=O)c2ccc(O)cc2)nn1 -2.26%, CC(C)N1CCc2c(sc(NC(=O)Cc3ccccc3)c2C(N)=O)C1 -0.422%, CCc1nnc(NC(=O)CSc2nnnn2-c2cccc(C(C)=O)c2)s1 -1.2%, COCCNC(=O)C(c1c[nH]c2ccccc12)N(C(=O)c1snc(C(N)=O)c1N)c1cccc(OC)c1 (centres undefined) 3.14%, COC(/C=C/Nc1ccc(Cl)cc1)=C(C#N)C#N -0.118%, COc1ccccc1N1CCN(CC(=O)c2c(C)[nH]c3ccccc23)CC1 1.37%, Oc1ccc(/C=N/Nc2cccc(Cl)n2)c(O)c1 -3.54%, Cc1ccc(NC(=S)N2CCN(Cc3ccc4c(c3)OCO4)CC2)c(C)c1 -3.55%, CC[C@]1(C(=O)OC)[C@H]2C(=O)N(C)C(=O)[C@H]2[C@H]2CN(C)C(=NC3CCCCC3)N21 0.58%, CC1(C)CC(CCC(=O)NC(=S)Nc2ccccc2Cl)C(=O)O1 (centres undefined) -2.62%, Nc1nc2ccc(Br)cc2o1 -2.31%, CC1(C)Oc2ccc3ccc(=O)oc3c2[C@@H](O)[C@H]1O -1.76%, CCC1(C)NC(=O)N(CC(=O)Nc2sc3c(c2C(N)=O)CCC3)C1=O (centres undefined) 7.12%, CC(=O)NS(=O)(=O)c1ccc(NC(=O)c2cccc(OCc3c(C)noc3C)c2)cc1 -0.123%, CCOC(=O)C1(CC2CCCCO2)CCN(Cc2nccn2-c2cccc(C)c2)CC1 (centres undefined) -2.87%, CC(C)NC(=O)CN1CCC(c2nc3ccccc3[nH]2)CC1 -0.869%, Cc1c(C(=O)N(Cc2ccccc2Cl)C2CCS(=O)(=O)C2)oc2ccccc12 (centres undefined) -3.3%, Cc1ccc(S(=O)(=O)Nc2nc(C)cc(N/N=C/c3ccc(O)cc3)n2)cc1 -3.07%, Cc1ccc2sc(NNC(=O)c3ccc4c(c3)OCCO4)nc2c1C -3.56%, COc1cc(CN2CCN(c3ncccn3)CC2)cc(OC)c1 -1.56%, COc1ccc(N(C(C)C(=O)NN=C2CCCC2)S(C)(=O)=O)cc1 (centres undefined) -0.44%, COCCn1c(SCC(=O)Nc2ccc(F)cc2)nc2ccccc2c1=O 5.44%, COc1ccc(C2=NOC(CNC(N)=S)C2)cc1 (centres undefined) -3.56%, COc1ccc(CC(=O)Nc2nc(C)cs2)cc1OC -2.97%, O=C(C1CCN(c2nnc(N3CCCC3=O)s2)CC1)N1CCN(c2cccc(C(F)(F)F)c2)CC1 -2.97%, CCN1CCN(C(c2ccccc2)c2nnnn2Cc2ccc3c(c2)OCO3)CC1 (centres undefined) 2.01%, COc1ccc(NS(=O)(=O)c2cc(NS(=O)(=O)c3cc(C(=O)O)ccc3OC)ccc2C)cc1 -0.471%, O=C(C1CCCCN1S(=O)(=O)c1ccc(F)cc1)N1CCN(c2ccccc2F)CC1 (centres undefined) 0.855%, CCOc1ccc(-c2n[nH]c(=S)n2Cc2ccccc2)cc1 -0.435%, CC1CCCC(NC(=O)CNC(=S)N(Cc2ccccc2)Cc2cccs2)C1C (centres undefined) -2.48%, C[C@@]12C(=O)N(CC3CCCO3)CC(=O)N1[C@H]1c3cc(Cl)ccc3OC[C@@H]1[C@@H]2c1ccccc1 (some centres undefined) -2.79%, CCOC(=O)Cc1csc(NC(=O)Nc2cccc(OC)c2)n1 1.72%, COc1cc(CCC(=O)OCC(=O)Nc2ccc(C)cc2Br)cc(OC)c1OC -1.75%, CCn1c(=O)cc(C(=O)OC)sc1=Nc1ccc(F)c(F)c1 -3.55%, Cc1cc(C)c(S(=O)(=O)N2CCCOC2CNC(=O)C(=O)NCc2cccs2)c(C)c1 (centres undefined) -0.442%, O=C(CCc1ccccc1)NNC(=O)c1cccc(F)c1 -2.32%, Cc1cc(SCc2ccc(Cl)cc2)nc(=O)[nH]1 -3%, Cc1cccc(N2CCN(Cc3ccc(Br)o3)CC2)c1C 1.91%
